Rows were chosen to be rich in hits. Some 9.2% of all compounds tested hit in one or more screens of this group.
ELG1 genotoxic = genotoxicity induction in ELG1-luciferase HEK293T cells. Potency, µM (series often up to 46 µM), for inactives: at the highest dose activity change, positive = activation, usual class: activators. AID 504466. HEK293T ELG1-luciferase reporter, luminescence, 16 h. 1.3% of 330,000 active; note: % of control where 0% means no effect; nearly all actives have a fitted effect of over 60% in size
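ELG1-luciferase HEK293T cells, 2,000/well; compound pinned in; 16 hr, 37 °C, 5% CO2; ONE-Glo, 30 min RT; luminescence on CCD imager.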
ELG1 repair inh = ELG1-dependent DNA repair inhibition | HEK293T ELG1-luciferase reporter, luminescence, 16 h; DNA damage induced by 5-fluorouridine | Potency, µM (doses to about 46.1 µM), inactives show at the top dose activity change, negative = inhibition, actives largely listed as inhibitors | 2.3% of 330,000 active | AID 504467; note: % is set by controls: 0 for no effect and ±100 for the full control effect; nearly all actives have a fitted effect of over 55% in size
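5-Fluorouridine DNA damage + compound/DMSO, 2,000 cells/well, 16 h, 37 °C/5% CO2. ONE-Glo, 30 min RT, luminescence. Readout = decrease in reporter signal.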
FLuc counter = firefly luciferase modulation, counter-screen for miR-21 project; 6.9% of 360,000 active; purified FLuc, Km substrates, luminescence inhibition; P08659; Potency, µM (doses to about 57.5 µM), without a hit: at the highest dose activity change, negative = inhibition, actives largely listed as inhibitors; AID 588342;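 note: plate controls were vehicle for no effect and reference inhibitor for full effect; nearly all actives have a fitted effect of over 55% in size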
Target sequence (P08659 whole entry, looked up): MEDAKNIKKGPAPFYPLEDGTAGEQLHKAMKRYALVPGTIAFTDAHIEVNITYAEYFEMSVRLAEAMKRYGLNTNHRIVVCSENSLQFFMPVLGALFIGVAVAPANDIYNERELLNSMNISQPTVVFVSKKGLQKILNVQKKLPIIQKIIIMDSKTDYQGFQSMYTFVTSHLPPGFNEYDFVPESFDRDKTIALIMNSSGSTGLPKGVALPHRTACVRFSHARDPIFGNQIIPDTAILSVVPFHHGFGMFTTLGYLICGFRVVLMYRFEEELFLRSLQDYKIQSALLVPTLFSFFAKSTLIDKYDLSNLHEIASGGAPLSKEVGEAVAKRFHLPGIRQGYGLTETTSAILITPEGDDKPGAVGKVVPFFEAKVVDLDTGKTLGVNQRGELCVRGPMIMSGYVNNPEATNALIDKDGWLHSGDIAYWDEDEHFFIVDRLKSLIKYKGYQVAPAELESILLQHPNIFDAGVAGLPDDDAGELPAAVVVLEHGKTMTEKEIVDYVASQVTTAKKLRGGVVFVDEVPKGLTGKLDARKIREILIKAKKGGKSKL
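Purified P. pyralis luciferase (10nM final) with 10uM D-luciferin and 10uM ATP (Km levels) in 50mM Tris acetate pH 7.5, 10mM Mg acetate, 0.01% Tween-20, 0.05% BSA; qHTS 6-point titration, ~60 µM downward; luminescence read.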
SMN2 splice up = SMN2 splice variant enhancement. HEK293 SMN2-luciferase splicing reporter, luminescence, 30-36 h. Potency, µM (doses to about 46.1 µM), without a hit: top-dose activity change, positive = activation, actives largely listed as activators. 2.8% of 210,000 active; note: % of control where 0% means no effect; nearly all actives have a fitted effect of over 55% in size
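HEK293 cells carry an SMN2 […]–luciferase reporter in which exon 7 inclusion puts luciferase in frame. Cells were plated 10-12 h before compound addition, then incubated 30-36 h at 37C. ONE-Glo luminescence was read; sodium butyrate at 4.5 mM final served as control.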
Rab9 promoter act = activates the Rab9 promoter | Huh7 Rab9 promoter-luciferase reporter, luminescence, 24 h | 2.8% of 320,000 active | Potency, µM (series often up to 9.22 µM), inactives show top-dose activation, negative = inhibition, most hits filed as activators | AID 485297; note: % of control where 0% means no effect; nearly all actives have a fitted effect of over 60% in size
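Cell-based reporter: Huh7 stable for Rab9 promoter-driven luciferase, plated in reduced-serum medium with 10% FBS at 1500 cells/well, compound-treated 24 h at 37 °C, luminescence read after 10 min reagent.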
NPC1 prom act = activators of NPC1 promoter. Huh7 NPC1 promoter luciferase reporter, 24 h. Potency, µM (titrated, usually from 9.22 µM), for inactives: at the highest dose activation, usual class: activators. 2.4% of 320,000 active. AID 485313; note: % of control where 0% means no effect; nearly all actives have a fitted effect of over 60% in size
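Huh7 cells stably carrying NPC1 promoter–luciferase, plated in Opti-MEM with 10% FBS for 2 h, were exposed to compound in DMSO for 24 h at 37 °C; luciferase reagent was added for 10 min and luminescence read.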
Starred values were filed as active, the others as inactive; ? = inconclusive; nt = not tested or not shown; [ ] = another dose, or the depositor's remark. Calls come from the whole dose curve; as a rule, active = well fitted curve in the direction sought with a large enough effect; inconclusive = small, poorly fitted or top-dose-only effect, or another doubt; inactive = no such curve, though single readings can be large; an effect the other way counts as inactive or inconclusive. Potency is the fitted concentration of half-maximal effect.

SMILES	ELG1 genotoxic	ELG1 repair inh	FLuc counter	SMN2 splice up	Rab9 promoter act	NPC1 prom act
O=C(CCCC(=O)c1ccc(F)cc1)c1ccc(F)cc1	?	?	3.01µM*	nt	1µM*	2.82µM*
CC(=O)NC(CC(=O)OCC(=O)NCCc1ccccc1)c1ccccc1 (stereo not given)	3.0%	?	-0.3%	nt	7.6%	-0.2%
Cc1ccc(OCC(=O)N2CCCCCCC2)cc1C	9.9%	?	?	nt	?	17.4%
CC1=N/C(=C\c2ccc(OC(C)C)cc2)C(=O)N1c1ccc(C(=O)O)cc1	5.5%	0.1%	12µM*	-8.8%	-3.6%	0.2%
COc1ccc(NC(=O)C2CCCN(S(C)(=O)=O)C2)cc1OC (stereo not given)	0.3%	4.3%	0.4%	nt	3.3%	1.6%
c1nc2ccc(Cc3ccc4nc[nH]c4c3)cc2[nH]1	-0.2%	-5.3%	-0.2%	nt	-0.7%	-4.3%
Cc1nc2ccccn2c1C(=O)N/N=C/c1ccc(CNC(=O)C(=O)Nc2ccccc2)o1	2.6%	-5.4%	19µM*	?	2.1%	-4.6%
Cc1nn(CCC(=O)N2CCN(c3ccccc3)CC2)c(C)c1S(=O)(=O)N1CCCC1	nt	nt	-1.0%	nt	nt	nt
O=C(Nc1cc(C(F)(F)F)ccc1N1CCOCC1)c1cn2ccccc2n1	-1.8%	-12.9%	7.9%	9.8%	6.1%	0.2%
Cc1cc(C)cc(NC(=O)COC(=O)CCn2c(C)csc2=O)c1	-4.1%	15.9%	-0.1%	nt	-3.5%	-0.5%
Cc1ccc2nc(-c3ccc(NC(=O)c4ccc(S(C)(=O)=O)cc4)cc3)sc2c1	nt	nt	1.8%	nt	nt	nt
CC(C)c1ccc(NC(=O)c2ccc(NS(C)(=O)=O)cc2)cc1	-0.2%	-12.4%	6.75µM*	-6.5%	2.5%	1.0%
NC(=O)c1cc(Cc2ccccc2)sc1NC(=O)c1ccco1	?	?	9.53µM*	15.8µM*	4.47µM*	3.55µM*
COc1cccc(OC)c1C(=O)Nc1nc2cc3c(cc2s1)OCO3	-2.6%	4.3%	2.3%	nt	8.9%	9.9%
COc1cccc(Cn2c(=O)n(-c3cccc(Cl)c3)c(=O)c3c4c(sc32)CN(C(C)=O)CC4)c1	nt	nt	2.1%	9.4%	nt	nt
O=C(Nc1ccccc1)O/N=C(\c1ccccc1)c1ccccn1	4.3%	?	-11.8%	8.0%	3.0%	-0.9%
CCN(CC)S(=O)(=O)c1cc(C(=O)OC(C)C(=O)NCc2ccco2)ccc1C (stereo not given)	-0.6%	?	3.4%	nt	-2.9%	-2.0%
CC1CC(C)CN(C(=O)c2cc3ccccc3o2)C1 (stereo not given)	23.1µM*	?	?	nt	?	23.5%
COc1ccccc1C(=O)Nc1nc2cc3c(cc2s1)OCCO3	2.06µM*	?	0.675µM*	nt	0.708µM*	?
NC(=O)c1nn2c(C(F)(F)F)cc(-c3ccc(Br)cc3)nc2c1Cl	nt	nt	0.7%	nt	nt	nt
CCn1cc(C(=O)NCc2ccco2)c(=O)c2cc(S(=O)(=O)N3CCc4ccccc4C3)ccc21	-5.4%	10.3µM*	-4.1%	-5.3%	3.7%	0.1%
COc1ccc(CC(=O)O/N=C(\N)c2ccccn2)cc1	?	?	12µM*	nt	17.6%	10.1%
c1cncc(-c2noc(-c3ccco3)n2)c1	?	?	?	-1.0%	3.98µM*	3.16µM*
COc1ccc(-c2c(C)nc3c(-c4ccsc4)cnn3c2N)cc1	1.83µM*	?	0.601µM*	nt	0.251µM*	0.316µM*
O=C(Nc1ccc2c(c1)OCCO2)Nc1ccc2c(c1)OCO2	?	?	0.953µM*	2.51µM*	0.1µM*	0.398µM*
SMILES	ELG1 genotoxic	ELG1 repair inh	FLuc counter	SMN2 splice up	Rab9 promoter act	NPC1 prom act
O=C(N/N=C/c1cc(Cl)c(O)c(Cl)c1)c1cc2c(ccc3ccccc32)o1	-6.5%	0.0%	2.13µM*	nt	12.3%	9.7%
COc1cc(-c2nc(-c3cccnc3)no2)cc(OC)c1OC	-1.5%	23.1µM*	-6.5%	-5.7%	-4.1%	1.4%
CCC(=O)NNc1ncnc2c1cnn2-c1ccc(C)c(Cl)c1	nt	nt	21.3µM*	nt	nt	nt
Cc1ccc(S(=O)(=O)NNC(=O)Nc2ccc([N+](=O)[O-])cc2)c(C)c1	1.8%	-17.0%	-0.3%	nt	-3.8%	3.0%
CN(C)c1ncnc2c1ncn2C1OC(CO)C(O)C1O (stereo not given)	9.4%	?	0.0%	5.62µM*	-2.8%	-10.7%
S=C(Nc1ccccc1)c1nc2ccccc2s1	?	?	?	11.2µM*	2.51µM*	?
Cc1c(C(=O)O)sc(S(=O)(=O)N2CCN(C(=O)CCc3ccccc3)CC2)c1C(=O)O	-2.4%	20.0%	0.5%	nt	-1.6%	-3.9%
O=S(=O)(c1ccccc1)N(CC1CO1)c1cc(Cl)ccc1Cl (stereo not given)	-4.5%	0.4%	-0.9%	nt	-0.1%	-5.6%
Cc1cc(C)n(-c2ccc(OCC(=O)O)nn2)n1	-3.9%	17.3%	5.1%	11.1%	1.0%	0.8%
COc1ccc(-c2cn3nc(N4CCCC(C(=O)Nc5cc(C)cc(C)c5)C4)sc3n2)cc1 (stereo not given)	nt	nt	-18.7%	nt	nt	nt
S=C(NCc1ccco1)Nc1ccc(Br)cc1Cl	?	10.0%	26.9µM*	8.6%	?	29.9%
CCOC(=O)CNc1c(-c2ccccc2)nc2ccc(Cl)cn12	9.0%	?	9.53µM*	-0.4%	22.7%	27.6%
O=C(Cc1ccc2c(c1)OCCO2)c1c(O)cc(O)cc1O	17.3%	?	26.9µM*	10.7%	?	26.6%
COc1cc(C=O)ccc1OCCCOc1ccccc1[N+](=O)[O-]	?	?	?	?	-3.9%	0.7%
Nc1nnc(-c2ccc(Cl)cc2)s1	?	?	?	-15.2%	11.2%	18.9%
COc1ccc(C(C(C(=O)c2ccco2)N2CCOCC2)N2CCOCC2)cc1 (stereo not given)	2.0%	16.3%	13.5µM*	-2.0%	-6.9%	0.2%
Cc1c(/C=C(\C#N)C(=O)Nc2cccc(Cl)c2)c2ccccc2n1Cc1ccccc1	nt	nt	5.7%	-6.4%	nt	nt
O=C(Nc1ccc(Cl)cc1)Nc1cccc(C(=O)O)c1	-8.9%	?	0.0675µM*	nt	0.251µM*	0.0891µM*
COc1ccc([C@H]2CC(=O)C=C(c3cc4ccccc4s3)C2)cc1OC	-4.2%	?	-19.5%	nt	-2.3%	-3.1%
COc1ccc(-n2c(C)cc(C(=O)NC3CCCCC3)c2C)cc1	26.0%	?	13.5µM*	?	3.55µM*	?
Cn1c(=O)c(=O)n(C)c2cc(N3CCCC3)c(NS(=O)(=O)c3ccc(Cl)cc3)cc21	0.3%[9.26 µM]	4.7%	-1.3%	nt	7.5%	-3.4%
O=C1/C(=C\c2cccc([N+](=O)[O-])c2O)SC(=S)N1Cc1ccccc1	-9.3%	8.2µM*	-17.4%	nt	-17.9%	-6.0%

Source: PubChem
